# Among all 300,000 compounds or so, about 37,000 (12%) were called active. The sample holds actives, similar compounds and a random draw of the others, so the mix is not that of the screen. A number with no mark means an inactive call. Cut-off read from the data, not from the text of the source: active = max response mostly above about 13% (no sharp cut-off); inactive = mostly below about 14%.
# Experiment: Cycloheximide Counterscreen for Small Molecule Inhibitors of Shiga Toxin; note: read at 38.3 µM for the half of the compounds with a filed dose; 0% is about no effect
# Settings: cell reporter, cycloheximide protein synthesis inhibition counterscreen; active compounds read high
row,SMILES,max response
1,COc1ccc(-c2cn3cccnc3n2)cc1,23.9% (active)
2,CN1C2CCC1/C(=C\c1ccccc1Cl)C(=O)/C2=C\c1ccccc1Cl,-1.18%
3,CCCCN(Cc1ccccc1)C(=O)C1CCN(Cc2sccc2C)CC1,-5%
4,COC(=O)CCNc1ccc2c(c1)OCCO2,48.2% (active)
5,Cc1cc(NC(=O)c2cccc(N3C(=O)CCC3=O)c2)no1,-2.26%
6,Cc1nc2ccc(N3CCN(C)CC3)cc2nc1C,40.7% (active)
7,COc1ccc(-c2[nH]nc(-c3ccccc3)c2-c2nc3ccccc3[nH]2)cc1,-1.76%
8,O=C(CN1C(=O)COc2ccc(Cl)cc21)Nc1ccc(N2CCOCC2)cc1,1.87%
9,CCCC(=O)Nc1nc2ccc(NC(=O)c3cccnc3)cc2s1,9.53%
10,CCOC(=O)c1c(NC(=O)CSc2nccc(=O)[nH]2)sc(C)c1C,-2.23%
11,NNC(=O)CSc1nnc(-c2ccccc2)n1-c1ccccc1,-4.61%
12,CCC(=O)c1ccc(OC(=O)/C=C/c2cc(OC)c(OC)c(OC)c2)cc1,-6.8%
13,Cc1nnc(SCC(=O)Nc2ccc(S(=O)(=O)Nc3ccc(Cl)nn3)cc2)s1,-1.1%
14,COCCCNc1nc2c(-c3cccc(C(F)(F)F)c3)nnn2c2ccccc12,-2.05%
15,CCCN1Cc2cccc(C(=O)Nc3ccc(S(=O)(=O)N4CCCCCC4)cc3)c2C1=O,-1.84%
16,COC(=O)c1[nH]c2ccc(Br)cc2c1NC(=O)Oc1ccccc1,47% (active)
17,Cc1cc(-c2ccc(C)c(S(=O)(=O)NC(C)Cc3ccco3)c2)on1 (stereo not given),17.2%
18,O=C(N/N=C\c1ccc(-c2ccc(Cl)c(Cl)c2)o1)C(=O)N1CCCC1,-1.36%
19,Cc1cccc(C(=O)NNC(=O)c2cccc([N+](=O)[O-])c2)c1,0.787%
20,CCOC(=O)N1CCN(S(=O)(=O)N2CCCC(C(=O)NCCCN3CCC(C)CC3)C2)CC1 (stereo not given),1.6%
21,Cn1c(N)c(C(=O)COC(=O)c2cnc(Cl)c(Cl)c2)c(=O)n(C)c1=O,-2.82%
22,COc1ccc(-c2n[nH]c(C)c2-c2ccccc2OC)c(O)c1,-4.33%
23,CC1CCCCN1C(=O)CCS(=O)(=O)Cc1ccccc1 (stereo not given),-0.307%
24,CC(=O)C(C)n1cnc2scc(-c3ccc(C)cc3)c2c1=O (stereo not given),1.16%

row,SMILES,max response
1,COc1ccc(CNC(=O)c2ccc(Br)s2)cc1OC,10.2%
2,O=C(NCc1ccccc1Cl)c1csc2c1CCCCC2,-0.0989%
3,C/C(=C\c1ccccc1)C1NC(=O)c2c(sc3c2CCCC3)N1 (stereo not given),36.6% (active)
4,Cc1cccc(-n2c(O)c(C=NC34CN5CN(CN(C5)C3)C4)c(=O)[nH]c2=O)c1,8.1%
5,Cc1ccc(-c2nc3ccccc3[nH]c2=O)cc1,24.9% (active)
6,COC(=O)C1CCCCN1C(=O)c1ccc(OC2CCN(C(C)=O)CC2)c(OC)c1 (stereo not given),-4.09%
7,COc1ccc(CCNC(=O)C(Sc2ccccn2)c2ccccc2)cc1OC (stereo not given),-1.92%
8,CC(=O)Nc1c2c(nn1-c1cccc(C)c1)CSC2,8.26%
9,Cc1cccc(CCNC(=O)Cn2ncc3c([nH]c4ccc(C)cc43)c2=O)c1,-2.84%
10,Cc1cc(NC(=O)CCC(=O)N(CC(=O)NCC2CCCO2)c2ccccc2)no1 (stereo not given),-1.66%
11,Cc1ccc(-c2cc(C(=O)N3CCc4ccccc4C3)no2)cc1,10.4%
12,O=C(NC1CC1)C(Cc1ccccc1)NS(=O)(=O)c1ccccc1F (stereo not given),-2.2%
13,COc1ccc(NC(=O)COc2ccc(C(=O)c3ccc(F)cc3)cc2)cc1S(N)(=O)=O,-1.97%
14,CCOc1ccc(Br)cc1S(=O)(=O)Nc1ccc(C(=O)OC(C)C(=O)N(C)c2ccccc2)cc1 (stereo not given),0.522%
15,CC(C)c1ccc(Cc2nnc(NCCCO)[nH]c2=O)cc1,12.2%
16,COc1ccccc1NC(=O)CCC(=O)N1CC(C)Oc2ccc(C)cc21 (stereo not given),-2.59%
17,N#C/C(=C/c1ccc(-c2ccccc2[N+](=O)[O-])o1)C(=O)NCCN1CCCCC1,2.31%
18,COc1ccc(/C=N/N=C/c2c[nH]c(=O)c(C#N)c2Nc2ccccc2)cc1,-2.7%
19,O=C(/C=C/c1cccs1)c1cc(Cl)ccc1OC(=O)N1CCOCC1,23.9% (active)
20,Cc1cccc(N(C)C(=O)c2cc3c(=O)[nH]c4ccc(C)cc4c3s2)c1,-2.49%
21,C=CCn1c(SCc2c(C)noc2C)nc2sc3c(c2c1=O)CCC(C)C3 (stereo not given),-3.64%
22,COC(=O)Cn1cc(C(=O)c2cccs2)c2ccccc21,-0.264%
23,Cc1ccc(-c2cc(C(=O)N3CCC4(CC3)OCCO4)no2)cc1,24.4% (active)
24,CCOC(=O)CNC(=O)CSc1ncccc1-c1nc2ccccc2[nH]1,6.47%

row,SMILES,max response
1,Cn1c(SCc2nc3ccccc3s2)nnc1-c1ccc2c(c1)OCO2,39.5% (active)
2,COc1ccc(C2(O)C(=O)Nc3ccccc32)cc1 (stereo not given),-3.25%
3,CCOC(=O)c1cnc(SCc2nc(N)nc(Nc3ccc(OC)cc3)n2)nc1N,19.8%
4,Cc1cc(C)cc(NC(=O)NC2CCCCCCC2)c1,17.4% (active)
5,O=C(CN1C(=O)S/C(=C\c2ccccc2Cl)C1=O)NC1C=CS(=O)(=O)C1 (stereo not given),1%
6,COc1ccccc1NC(=O)CCN1CCN(c2ccc(Cl)cc2)CC1,-0.528%
7,Cc1ccc(S(=O)(=O)N(CCCN(C)C)Cc2ccc3c(c2)OCO3)cc1,1.74%
8,COc1ccc(-c2nn(CCC#N)cc2C(=O)O)cc1,0.75%
9,Cc1nn(-c2ccccc2)c(=O)c2noc(C)c12,-1.05%
10,Cc1noc(NS(=O)(=O)c2ccc(N/C=C/C(=O)c3ccccc3)cc2)c1C,38.5% (active)
11,COc1ccc(CCNC(=O)CCn2c(=O)c3ccccc3n(CC(=O)NCC3CCCO3)c2=O)cc1OC (stereo not given),11%
12,COc1ccc(-c2csc(NC3OC(=O)c4ccccc43)n2)cc1 (stereo not given),20% (active)
13,Nc1nonc1C(=O)NCCc1ccccc1,10.9%
14,O=C(CCC1CCN(C(=O)c2cccc(Cl)c2F)CC1)Nc1ccccc1,3.41%
15,COCC1CCCN(Cc2cn[nH]c2-c2cc3ccccc3o2)C1 (stereo not given),7.39%
16,COc1ccccc1CNC(=O)[C@@H]1CCCN1C(=O)[C@@H]1Cc2ccccc2CN1C(=O)OC(C)(C)C,8.54%
17,CCn1c(/C=C/Nc2ccccc2)[n+](CC)c2ccc(C(=O)OCC(F)(F)F)cc21,-3.17%
18,CCOC(=O)CSc1nnc(-c2ccco2)n1C,-2.04%
19,CC(C)Oc1ccccc1C(=O)NC(CO)C(=O)O (stereo not given),5.75%
20,O=C(CNCc1ccc(Cl)cc1)Nc1cccc(C(=O)O)c1,-7.34%
21,CCCn1nnc(NC(=O)COc2ccc(CC)cc2)n1,3.91%
22,Cc1ccc(-c2cc(C(=O)NCc3cn(C)nc3C)c3cc(Br)ccc3n2)cc1,13.1% (active)
23,Cc1ccc(N(Cc2cc(=O)[nH]c3ccccc23)C(=O)CCl)cc1,-3.54%
24,COc1ccc(/C=C/C(=O)Nc2ccc(C34CC5CC(CC(O)(C5)C3)C4)cc2)cc1OC,36.8% (active)

row,SMILES,max response
1,C=CCN(CC=C)S(=O)(=O)c1ccc(C(=O)Nc2sc3c(c2C(N)=O)CCCCC3)cc1,3.07%
2,O=C(Nn1c(-c2ccccc2)nc2ccccc2c1=O)c1ccc([N+](=O)[O-])cc1,1.01%
3,COCCN(CCOC)S(=O)(=O)c1ccc(/C(O)=C(\C#N)c2nc3ccccc3[nH]2)cc1,12.2% (active)
4,CCOC(=O)C(NC(C)=O)C(=O)Nc1ccc(OC)cc1 (stereo not given),-2.02%
5,Clc1cccc(Cl)c1Cn1nnc(-c2cccs2)n1,1.15%
6,O=C(Nc1ccc(NC(=O)c2cccs2)cc1)c1ccc2ccccc2c1,21.9%
7,CN1C(=O)C(CC(=O)Nc2ccccc2)S/C1=N/c1nccs1 (stereo not given),-0.83%
8,Cc1cc2c(cc1S(=O)(=O)CCC(=O)NCc1ccccc1)OCC(=O)N2,-1.02%
9,CCOc1ccc(C(=O)Nc2ccc(S(=O)(=O)Nc3cc(C)on3)cc2)cc1,-5.61%
10,Cc1cc(C)n(CCNS(=O)(=O)c2ccc(Cl)cc2)n1,-1.13%
11,Cc1nn(-c2ccccc2)c(Cl)c1/C=C/C(=O)c1ccc(O)cc1,17% (active)
12,O=C(c1ccc(CSc2ccccc2)cc1)N1CCCCCC1,66.2% (active)
13,O=S(=O)(NC1CCCC1)c1ccc(-n2cnnn2)cc1,-3.31%
14,Cc1nc(C(=O)N2CCCC(C(=O)c3ccc(Cl)cc3)C2)cs1 (stereo not given),0.775%
15,O=C(c1cn2ccccc2n1)N1CCc2c([nH]c3ccccc23)C1c1ccccn1 (stereo not given),3.01%
16,O=C(Nn1cnc2ccccc2c1=O)c1ccc(F)cc1Cl,22.9% (active)
17,O=c1nc(N/N=C/c2ccco2)cn[nH]1,35.1% (active)
18,Cc1cccc(C)c1NC(=O)C1CCCN1C(=O)OC(C)(C)C (stereo not given),6.96%
19,O=C(NCc1ccco1)C(c1ccncc1)N(C(=O)Cn1nnc2ccccc21)c1ccccc1 (stereo not given),-1.7%
20,COc1ccc(-c2ccnc(SCC(=O)N3CCOCC3)n2)cc1,2.08%
21,CC1=CC(C)(C)NC(=S)N1c1ccccc1,-0.571%
22,Cc1c(Cl)c([N+](=O)[O-])nn1CCCC(=O)NC(C)c1ccccc1 (stereo not given),0.248%
23,CN(NC(=O)c1ccccc1F)c1nc(C(F)(F)F)nc2ccccc12,-3.39%
